Data taken from PubChem BioAssay AID1159580 (chemical genetic matrix, 2015).
Where “and” joins values, the source holds several entries; their conditions need not be identical. Equal entries are not always repeated. About 2,000 (36%) of roughly 5,500 compounds were called active. Not shown: some 18% with an inconclusive outcome. No stated cut-off is given here; in the data, active means normalized growth mostly below about 0.91 (no sharp cut-off); inconclusive means no clear call, values can overlap the other calls; inactive means mostly above about 0.92. The list shows a part of the results.

Assay: chemical genetic growth profiling, strain panel (AID 1159580);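 further: tested at 20 µM; growth read once vehicle control cultures reached saturation at 30 °C; 1 = growth at the plate median or of vehicle wells; lower values mean less growth of the strain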
Conditions: S. cerevisiae deletion strains, growth OD

Measured: normalized growth

Nc1ccc(S(=O)(=O)NC(=O)c2ccccc2)cc1
inactive: locus YAL013W, strain DEP1, hits give low values 1.01 | locus YAL021C, strain ccr4, hits give low values 0.985 | locus YAL026C, strain drs2, hits give low values 1 | locus YAL030W, strain snc1, hits give low values 1.01 | locus YBL061C, strain skt5, hits give low values 0.99 | locus YBR009C, strain hhf1, hits give low values 0.959 | locus YBR021W, strain FUR4, hits give low values 1.04 | locus YBR023C, strain chs3, hits give low values 0.995 | locus YBR171W, strain sec66, hits give low values 0.992 | locus YBR229C, strain ROT2, hits give low values 1.01 | locus YBR231C, strain swc5, hits give low values 0.992 | locus YBR279W, strain paf1, hits give low values 0.985 | locus YCL011C, strain gbp2, hits give low values 1 | locus YCL016C, strain dcc1, hits give low values 1.01 | locus YCL029C, strain bik1, hits give low values 1.02 | locus YCL061C, strain MRC1, hits give low values 0.979 | locus YCL069W, strain vba3, hits give low values 0.968 | locus YCR088W, strain abp1, hits give low values 0.978 | locus YDL005C, strain med2, hits give low values 0.992 | locus YDL035C, strain GPR1, hits give low values 1.01 | locus YDL040C, strain nat1, hits give low values 0.998 | locus YDL074C, strain BRE1, hits give low values 1.01 | locus YDL101C, strain DUN1, hits give low values 1.01 | locus YDL134C, strain PPH21, hits give low values 1.02 | locus YDL185W, strain tfp1, hits give low values 0.999 | locus YDL192W, strain arf1, hits give low values 1.02 | locus YDR001C, strain nth1, hits give low values 0.975 | locus YDR069C, strain doa4, hits give low values 0.973 | locus YDR101C, strain arx1, hits give low values 1.02 | locus YDR137W, strain rgp1, hits give low values 0.959 | locus YDR159W, strain sac3, hits give low values 0.948 | locus YDR162C, strain NBP2, hits give low values 1 | locus YDR195W, strain ref2 0.957 | locus YDR297W, strain sur2, hits give low values 0.997 | locus YDR318W, strain mcm21, hits give low values 1.03 | locus YDR334W, strain swr1, hits give low values 0.934 | locus YDR335W, strain msn5, hits give low values 0.985 | locus YDR388W, hits give low values 1.02 | locus YDR392W, strain spt3, hits give low values 1.01 | locus YDR502C, strain sam2, hits give low values 1.03 | locus YEL003W, strain gim4, hits give low values 0.99 | locus YEL037C, strain rad23, hits give low values 0.988 | locus YEL061C, strain CIN8 (second series), hits give low values 0.993 | locus YEL061C, strain CIN8, hits give low values 1.01 | locus YER015W, strain faa2, hits give low values 0.998 | locus YER016W, strain bim1, hits give low values 0.974 | locus YER110C, hits give low values 1.03 | locus YER111C, strain swi4, hits give low values 1.01 | locus YER155C, strain BEM2 (second series), hits give low values 1.02 | locus YER155C, strain BEM2, hits give low values 1.01 | locus YER167W, strain BCK2, hits give low values 1 | locus YFR010W, strain ubp6, hits give low values 0.951 | locus YGL078C, strain dbp3, hits give low values 1.02 | locus YGL086W, strain mad1, hits give low values 1.01 | locus YGL167C, strain pmr1, hits give low values 0.964 | locus YGL173C, strain kem1, hits give low values 0.986 | locus YGL227W, strain vid30, hits give low values 0.967 | locus YGL240W, strain doc1, hits give low values 0.998 | locus YGL248W, strain PDE1, hits give low values 1 | locus YGL253W, strain hxk2, hits give low values 0.989 | locus YGR135W, strain pre9, hits give low values 1.02 | locus YGR252W, strain gcn5, hits give low values 0.997 | locus YHR013C, strain ard1, hits give low values 0.98 | locus YHR027C, strain rpn1, hits give low values 0.993 | locus YHR030C, strain SLT2, hits give low values 1.01 and 0.995 | locus YHR079C, strain IRE1 (second series), hits give low values 1.01 | locus YHR079C, strain IRE1, hits give low values 0.98 | locus YHR094C, strain hxt1, hits give low values 1.01 | locus YHR129C, strain ARP1, hits give low values 0.996 | locus YHR142W, strain chs7, hits give low values 0.997 | locus YHR200W, strain rpn10, hits give low values 1.02 | locus YIL066C, strain RNR3, hits give low values 1.01 | locus YIL073C, strain SPO22, hits give low values 1.06 | locus YIL125W, strain kgd1, hits give low values 1.01 | locus YIR030C, strain dcg1, hits give low values 1.02 | locus YJL092W, strain hpr5, hits give low values 0.993 | locus YJL095W, strain BCK1 (second series), hits give low values 0.996 | locus YJL095W, strain BCK1, hits give low values 0.994 and 0.999 | locus YJL115W, strain asf1, hits give low values 0.999 | locus YJL129C, strain trk1, hits give low values 0.983 | locus YJL134W, strain LCB3, hits give low values 1.01 | locus YJL154C, strain vps35, hits give low values 0.99 | locus YJL164C, strain tpk1, hits give low values 0.979 | locus YJL166W, strain qcr8, hits give low values 0.983 | locus YJL168C, strain set2, hits give low values 1.01 | locus YJL187C, strain SWE1 (second series), hits give low values 1.01 | locus YJL187C, strain SWE1, hits give low values 0.992 | locus YJR043C, strain POL32, hits give low values 1.01
